We go through six sequences from publication PMC7862700, “An all-to-all approach to the identification of sequence-specific readers for epigenetic DNA modifications on cytosine”.

Common to all, as to assay: DAPPL (digital affinity profiling via proximity ligation, sequencing); 10 mM Tris-HCl pH 7.5, 50 mM NaCl, 1 mM DTT, 4% glycerol, room temperature, 30 min; GST-TFs on glutathione beads, 16-mer random dsDNA library, 0.1% formaldehyde crosslink after washing; high values mean tight binding
One experiment has as its target HSF1 (Homo sapiens, UniProt Q00613 1-529). To be noted: protein: recombinant; tags: N-terminal GST; chain copies: 3; dsDNA, one strand shown. In short, it runs like this:
(§1)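 Human transcription factors were made in yeast as GST fusions, captured on glutathione beads and barcoded with DNA. With a tag-only sample included, the pool was incubated with 200 nmole of a random double-stranded 16-mer DNA library in Tris/NaCl/DTT/glycerol buffer at room temperature for 30 min, then crosslinked with 0.1% formaldehyde after washing, ligated by proximity, amplified and sequenced. For binding signal, each hexamer's read frequency for a factor is divided by its frequency for the tag-only sample.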

The next experiment addresses T1, ERF (Homo sapiens, UniProt P50548 1-548).
T1 sequence: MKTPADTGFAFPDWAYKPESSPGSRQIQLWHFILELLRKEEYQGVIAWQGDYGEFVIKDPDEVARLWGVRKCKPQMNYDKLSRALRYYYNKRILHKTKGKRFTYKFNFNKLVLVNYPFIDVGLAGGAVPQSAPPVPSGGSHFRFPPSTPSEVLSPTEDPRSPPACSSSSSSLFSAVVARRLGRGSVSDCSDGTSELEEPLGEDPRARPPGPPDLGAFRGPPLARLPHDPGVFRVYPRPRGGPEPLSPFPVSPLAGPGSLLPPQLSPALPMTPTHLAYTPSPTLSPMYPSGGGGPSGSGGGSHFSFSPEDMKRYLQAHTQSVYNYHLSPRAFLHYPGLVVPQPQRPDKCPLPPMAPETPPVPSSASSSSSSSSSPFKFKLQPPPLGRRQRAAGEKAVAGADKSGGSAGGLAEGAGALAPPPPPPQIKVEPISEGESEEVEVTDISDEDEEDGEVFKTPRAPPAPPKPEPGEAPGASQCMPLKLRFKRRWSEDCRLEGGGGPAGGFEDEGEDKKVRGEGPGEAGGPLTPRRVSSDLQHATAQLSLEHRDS
Conditions: protein: recombinant; tags: N-terminal GST; dsDNA, one strand shown. In a few lines: as §1

A further experiment concerns the target T2, ETV7 (Homo sapiens, UniProt Q9Y603 1-341).
T2 sequence: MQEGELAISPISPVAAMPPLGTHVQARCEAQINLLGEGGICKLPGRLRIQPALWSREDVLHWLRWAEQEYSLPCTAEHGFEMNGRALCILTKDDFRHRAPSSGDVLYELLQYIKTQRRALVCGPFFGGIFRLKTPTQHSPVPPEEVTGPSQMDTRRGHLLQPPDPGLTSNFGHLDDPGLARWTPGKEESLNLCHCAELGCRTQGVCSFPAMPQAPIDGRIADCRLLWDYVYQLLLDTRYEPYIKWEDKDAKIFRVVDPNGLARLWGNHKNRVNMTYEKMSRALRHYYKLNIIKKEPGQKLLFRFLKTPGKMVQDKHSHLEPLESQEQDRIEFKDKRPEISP
Conditions: protein: recombinant; tags: N-terminal GST; dsDNA, one strand shown. In a few lines: as §1

Another experiment has as its target SPIB (Homo sapiens, UniProt Q01892 1-262). To be noted: protein: recombinant; tags: N-terminal GST; dsDNA, one strand shown. In short, it runs like this: as §1
Another experiment addresses CRX (Homo sapiens, UniProt O43186 1-299). Conditions: protein: recombinant; tags: N-terminal GST; dsDNA, one strand shown. In a few lines: as §1
The next experiment deals with T3, SPIC (Homo sapiens, UniProt Q8N5J4 1-248).
T3 sequence: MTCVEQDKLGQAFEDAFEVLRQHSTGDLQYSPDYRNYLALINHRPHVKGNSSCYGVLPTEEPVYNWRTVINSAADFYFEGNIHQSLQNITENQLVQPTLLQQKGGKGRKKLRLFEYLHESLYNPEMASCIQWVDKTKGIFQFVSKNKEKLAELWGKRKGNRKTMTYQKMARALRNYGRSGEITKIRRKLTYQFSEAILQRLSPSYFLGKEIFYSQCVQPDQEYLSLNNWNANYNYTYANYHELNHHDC
Conditions: protein: recombinant; tags: N-terminal GST; dsDNA, one strand shown. In a few lines: as §1

In a further experiment the target is T4, ELK1 (Homo sapiens, UniProt P19419 1-428).
T4 sequence: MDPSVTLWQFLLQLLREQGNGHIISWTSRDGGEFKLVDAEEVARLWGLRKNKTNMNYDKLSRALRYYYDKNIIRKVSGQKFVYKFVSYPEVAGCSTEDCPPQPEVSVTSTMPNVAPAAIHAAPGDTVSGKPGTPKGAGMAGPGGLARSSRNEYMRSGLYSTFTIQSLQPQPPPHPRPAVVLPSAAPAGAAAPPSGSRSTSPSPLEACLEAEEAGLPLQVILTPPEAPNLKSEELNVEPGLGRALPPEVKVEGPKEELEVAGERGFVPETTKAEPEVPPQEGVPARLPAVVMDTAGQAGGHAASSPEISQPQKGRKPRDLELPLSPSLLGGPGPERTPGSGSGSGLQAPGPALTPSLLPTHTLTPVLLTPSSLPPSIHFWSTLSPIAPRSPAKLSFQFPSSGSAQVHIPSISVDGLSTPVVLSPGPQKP
To be noted: protein: recombinant; tags: N-terminal GST; dsDNA, one strand shown. In a few lines: as §1

A further experiment addresses T5, ERG (Homo sapiens, UniProt P11308 1-479).
T5 sequence: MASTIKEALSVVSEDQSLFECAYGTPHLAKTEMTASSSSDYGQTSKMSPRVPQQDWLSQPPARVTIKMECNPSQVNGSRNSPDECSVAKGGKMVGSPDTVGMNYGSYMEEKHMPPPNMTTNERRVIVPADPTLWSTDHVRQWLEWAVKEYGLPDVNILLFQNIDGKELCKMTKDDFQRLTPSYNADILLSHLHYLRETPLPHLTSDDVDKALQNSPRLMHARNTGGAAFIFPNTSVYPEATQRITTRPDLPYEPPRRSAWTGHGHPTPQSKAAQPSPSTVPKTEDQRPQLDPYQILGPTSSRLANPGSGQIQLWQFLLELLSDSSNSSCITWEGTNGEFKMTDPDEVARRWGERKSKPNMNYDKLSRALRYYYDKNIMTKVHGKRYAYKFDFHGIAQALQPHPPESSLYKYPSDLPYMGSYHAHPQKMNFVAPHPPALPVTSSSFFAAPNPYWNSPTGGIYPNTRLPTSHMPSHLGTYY
Conditions: protein: recombinant; tags: N-terminal GST; dsDNA, one strand shown. In a few lines:
as §1

The target in another experiment is ELF1 (Homo sapiens, UniProt P32519 1-619). To be noted: protein: recombinant; tags: N-terminal GST; dsDNA, one strand shown. In short, it runs like this: as §1
Chain of ELF1 (P32519 whole entry): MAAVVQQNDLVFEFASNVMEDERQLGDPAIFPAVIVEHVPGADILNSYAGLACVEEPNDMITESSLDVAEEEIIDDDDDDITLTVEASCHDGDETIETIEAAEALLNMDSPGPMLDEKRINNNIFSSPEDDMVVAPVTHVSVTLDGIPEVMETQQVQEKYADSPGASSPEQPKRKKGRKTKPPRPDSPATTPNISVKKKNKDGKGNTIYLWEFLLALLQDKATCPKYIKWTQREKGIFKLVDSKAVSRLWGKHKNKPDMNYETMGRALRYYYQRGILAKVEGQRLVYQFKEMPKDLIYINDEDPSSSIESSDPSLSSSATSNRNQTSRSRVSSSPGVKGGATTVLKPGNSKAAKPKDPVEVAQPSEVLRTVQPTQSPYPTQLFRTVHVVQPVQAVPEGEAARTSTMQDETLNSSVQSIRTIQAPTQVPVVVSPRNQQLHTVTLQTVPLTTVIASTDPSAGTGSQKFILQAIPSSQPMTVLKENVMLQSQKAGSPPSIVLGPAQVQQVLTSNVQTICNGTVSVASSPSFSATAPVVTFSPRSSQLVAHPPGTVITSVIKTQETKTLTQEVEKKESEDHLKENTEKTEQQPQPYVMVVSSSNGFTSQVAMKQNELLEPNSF
Another experiment addresses T6, FEV (Homo sapiens, UniProt Q99581 1-238).
T6 sequence: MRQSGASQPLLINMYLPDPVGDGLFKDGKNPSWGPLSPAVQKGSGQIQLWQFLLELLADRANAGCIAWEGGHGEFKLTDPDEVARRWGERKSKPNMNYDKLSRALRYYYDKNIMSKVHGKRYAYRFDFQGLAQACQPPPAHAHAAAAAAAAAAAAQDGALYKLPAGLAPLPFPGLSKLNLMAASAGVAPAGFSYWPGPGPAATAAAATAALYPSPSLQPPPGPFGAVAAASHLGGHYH
To be noted: protein: recombinant; tags: N-terminal GST; dsDNA, one strand shown. In short, it runs like this: as §1

The target of another experiment is ELF4 (Homo sapiens, UniProt Q99607 1-663). To be noted: protein: recombinant; tags: N-terminal GST; dsDNA, one strand shown. In a few lines: as §1
Chain of ELF4 (Q99607 whole entry): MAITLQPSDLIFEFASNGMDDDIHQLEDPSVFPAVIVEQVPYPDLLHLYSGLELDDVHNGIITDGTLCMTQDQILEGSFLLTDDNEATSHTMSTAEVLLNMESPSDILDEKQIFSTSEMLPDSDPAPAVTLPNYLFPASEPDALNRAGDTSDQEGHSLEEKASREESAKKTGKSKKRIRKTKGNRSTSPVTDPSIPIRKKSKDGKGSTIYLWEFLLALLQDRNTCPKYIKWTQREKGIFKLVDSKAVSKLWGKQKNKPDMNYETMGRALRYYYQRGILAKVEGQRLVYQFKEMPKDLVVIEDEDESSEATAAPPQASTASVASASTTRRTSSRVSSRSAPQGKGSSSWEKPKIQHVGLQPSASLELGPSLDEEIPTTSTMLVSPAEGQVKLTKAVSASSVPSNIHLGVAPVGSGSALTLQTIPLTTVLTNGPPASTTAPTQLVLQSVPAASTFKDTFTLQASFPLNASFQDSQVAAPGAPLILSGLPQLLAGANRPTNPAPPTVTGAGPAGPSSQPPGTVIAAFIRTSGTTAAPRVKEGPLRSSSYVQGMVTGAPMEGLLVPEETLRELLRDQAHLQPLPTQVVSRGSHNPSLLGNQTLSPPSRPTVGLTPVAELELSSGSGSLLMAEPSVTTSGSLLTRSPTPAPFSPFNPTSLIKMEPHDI
A further experiment has as its target T7, ETV2 (Homo sapiens, UniProt O00321 1-342).
T7 sequence: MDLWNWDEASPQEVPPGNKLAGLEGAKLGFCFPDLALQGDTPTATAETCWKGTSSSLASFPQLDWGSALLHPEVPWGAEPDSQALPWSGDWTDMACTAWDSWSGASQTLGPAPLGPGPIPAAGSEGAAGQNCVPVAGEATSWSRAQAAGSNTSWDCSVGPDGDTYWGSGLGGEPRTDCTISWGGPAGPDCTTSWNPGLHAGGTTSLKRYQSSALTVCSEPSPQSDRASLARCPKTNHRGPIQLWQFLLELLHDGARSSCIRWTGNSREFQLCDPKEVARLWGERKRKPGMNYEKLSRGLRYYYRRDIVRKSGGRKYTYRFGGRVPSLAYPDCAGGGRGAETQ
To be noted: protein: recombinant; tags: N-terminal GST; dsDNA, one strand shown. In short, it runs like this:
as §1

A further experiment addresses T8, ETV3L (Homo sapiens, UniProt Q6ZN32 1-361).
T8 sequence: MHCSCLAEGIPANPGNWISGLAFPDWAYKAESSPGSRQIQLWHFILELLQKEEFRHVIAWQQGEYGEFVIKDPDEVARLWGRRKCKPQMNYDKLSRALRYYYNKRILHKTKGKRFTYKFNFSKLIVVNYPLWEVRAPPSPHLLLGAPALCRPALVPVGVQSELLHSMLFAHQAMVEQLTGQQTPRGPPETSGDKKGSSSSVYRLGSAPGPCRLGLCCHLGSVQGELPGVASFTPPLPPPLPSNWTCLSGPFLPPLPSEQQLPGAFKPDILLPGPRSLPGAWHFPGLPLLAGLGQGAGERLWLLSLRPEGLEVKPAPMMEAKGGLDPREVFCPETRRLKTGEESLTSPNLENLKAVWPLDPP
To be noted: protein: recombinant; tags: N-terminal GST; dsDNA, one strand shown. In a few lines: as §1

The target of another experiment is T9, ETV3 (Homo sapiens, UniProt P41162-2 1-143).
T9 sequence: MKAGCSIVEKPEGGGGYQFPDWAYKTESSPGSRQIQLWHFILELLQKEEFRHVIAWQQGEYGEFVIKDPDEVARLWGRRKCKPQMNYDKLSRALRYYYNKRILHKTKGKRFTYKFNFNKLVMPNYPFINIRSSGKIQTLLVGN
Conditions: protein: recombinant; tags: N-terminal GST; dsDNA, one strand shown. In a few lines: as §1

Chain of SPIB (Q01892 whole entry): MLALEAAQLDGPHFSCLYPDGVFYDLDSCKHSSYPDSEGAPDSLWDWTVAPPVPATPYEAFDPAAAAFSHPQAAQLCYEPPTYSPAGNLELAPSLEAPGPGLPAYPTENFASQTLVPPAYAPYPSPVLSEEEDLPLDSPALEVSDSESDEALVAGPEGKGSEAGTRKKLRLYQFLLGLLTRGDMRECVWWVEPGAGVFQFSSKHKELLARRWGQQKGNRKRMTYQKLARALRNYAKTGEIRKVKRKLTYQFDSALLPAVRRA
Chain of CRX (O43186 whole entry): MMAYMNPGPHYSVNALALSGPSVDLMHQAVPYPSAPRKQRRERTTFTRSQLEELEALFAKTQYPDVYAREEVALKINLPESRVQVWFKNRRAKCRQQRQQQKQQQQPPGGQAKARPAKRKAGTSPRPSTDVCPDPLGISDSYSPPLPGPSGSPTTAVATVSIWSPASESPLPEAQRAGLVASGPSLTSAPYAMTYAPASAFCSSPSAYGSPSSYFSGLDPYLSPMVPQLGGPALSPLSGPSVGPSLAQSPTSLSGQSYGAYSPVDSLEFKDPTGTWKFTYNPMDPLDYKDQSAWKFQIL
Chain of HSF1 (Q00613 whole entry, the tested form may be a part): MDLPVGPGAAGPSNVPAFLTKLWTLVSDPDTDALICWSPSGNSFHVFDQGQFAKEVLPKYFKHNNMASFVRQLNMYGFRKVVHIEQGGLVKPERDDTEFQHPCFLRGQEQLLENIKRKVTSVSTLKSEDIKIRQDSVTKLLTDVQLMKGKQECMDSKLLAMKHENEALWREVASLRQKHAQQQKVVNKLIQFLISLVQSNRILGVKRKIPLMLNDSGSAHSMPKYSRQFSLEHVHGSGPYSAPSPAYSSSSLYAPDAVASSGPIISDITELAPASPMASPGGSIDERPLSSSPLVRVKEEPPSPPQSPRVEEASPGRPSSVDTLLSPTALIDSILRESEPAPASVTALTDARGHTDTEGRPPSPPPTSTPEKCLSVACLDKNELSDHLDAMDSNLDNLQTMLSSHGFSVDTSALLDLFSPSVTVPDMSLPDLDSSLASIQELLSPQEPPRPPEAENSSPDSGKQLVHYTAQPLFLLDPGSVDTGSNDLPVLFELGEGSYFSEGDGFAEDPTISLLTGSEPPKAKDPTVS

Take GCGAAC: the binding signal with HSF1 is 1.03 fold enrichment (6-mer frequency, TF over GST control); in the experiment with ERF, 1.05 fold enrichment (6-mer frequency, TF over GST control); in the experiment with ETV7, 1.04 fold enrichment (6-mer frequency, TF over GST control).
Regarding GAATCA, the binding signal in the experiment with SPIB is 1.03 fold enrichment (6-mer frequency, TF over GST control); with HSF1 it was 1.06 fold enrichment (6-mer frequency, TF over GST control); in the experiment with CRX, 1.04 fold enrichment (6-mer frequency, TF over GST control).
Regarding AGGCAC, the binding signal in the experiment with SPIC is 1.03 fold enrichment (6-mer frequency, TF over GST control).
For GCATGC, the binding signal with SPIC is 1.07 fold enrichment (6-mer frequency, TF over GST control).
Same read-out and setting: the same measure for GACTCG: 1.02 fold enrichment (6-mer frequency, TF over GST control).
Consider TAGGCA, for which the binding signal was 1.03 fold enrichment (6-mer frequency, TF over GST control) with ELK1; 1.06 fold enrichment (6-mer frequency, TF over GST control) with ERG; 1.02 fold enrichment (6-mer frequency, TF over GST control) in the experiment with ELF1; 1.02 fold enrichment (6-mer frequency, TF over GST control) in the experiment with SPIB; 1.05 fold enrichment (6-mer frequency, TF over GST control) with FEV; 1.11 fold enrichment (6-mer frequency, TF over GST control) with SPIC. Moreover, the binding signal with ELF4 was 1.01 fold enrichment (6-mer frequency, TF over GST control); in the experiment with ETV2 it was 1.19 fold enrichment (6-mer frequency, TF over GST control); with CRX, 1.08 fold enrichment (6-mer frequency, TF over GST control); with ETV3L, 1.02 fold enrichment (6-mer frequency, TF over GST control); with ETV7 it was 1.06 fold enrichment (6-mer frequency, TF over GST control); in the experiment with ETV3, 1.01 fold enrichment (6-mer frequency, TF over GST control).
